# Source: PubChem (several laboratories)
# BH1578 lux ind = quorum light induction in luxS cqsA deficient V. cholerae. V. cholerae BH1578 lux reporter, luminescence, 6 h. activation, % at 18.7 µM. 350,000 tested, 0.16% active. AID 588436; in the data active = activation mostly above about 9.7%, no sharp cut-off
# Mtb FBA inh = inhibits M. tuberculosis FBA enzyme; purified M. tuberculosis FBA, fluorescence read-out; inhibition, % at 1 µM; 360,000 tested, 2.3% active; P9WQA3; in the data active = inhibition above about 27%;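 also: 0% = vehicle and 100% = reference inhibitor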
# Target sequence (P9WQA3 whole entry, looked up): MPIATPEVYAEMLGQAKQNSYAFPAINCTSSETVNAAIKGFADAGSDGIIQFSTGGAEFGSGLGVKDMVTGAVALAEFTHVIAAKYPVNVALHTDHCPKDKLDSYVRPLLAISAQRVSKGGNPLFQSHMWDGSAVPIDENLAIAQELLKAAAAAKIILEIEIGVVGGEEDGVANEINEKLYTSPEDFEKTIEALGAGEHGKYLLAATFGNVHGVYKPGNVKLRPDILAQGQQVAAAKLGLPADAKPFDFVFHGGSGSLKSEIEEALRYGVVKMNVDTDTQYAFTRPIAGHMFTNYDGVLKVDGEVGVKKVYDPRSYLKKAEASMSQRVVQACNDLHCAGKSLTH
# PrPC TRFRET = cell surface PrPC inhibition, primary TR-FRET screen; TR-FRET read-out; inhibition, % at 13.8 µM; 370,000 tested, 0.43% active; P04156; AID 720596; in the data active = inhibition above about 24%; also: 0% = median of the test wells and 100% = reference compound wells
# SARS 3CLpro inh-1 = SARS-CoV 3CLpro protease inhibition; recombinant SARS-CoV 3CLpro, quenched FRET peptide cleavage; inhibition, % at 6 µM; 290,000 tested, 0.14% active; in the data active = inhibition above about 12%
# GDH-TPI counter = GDH-TPI coupled enzyme inhibition counter-screen; inhibition, % at 4.8 µM; GDH-TPI coupled enzyme counterscreen, NADH absorbance; 360,000 tested, 1.2% active; in the data active = inhibition above about 30%;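 also: 0% = DMSO wells and 100% = wells lacking the enzyme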
# SARS 3CLpro inh-2 = SARS 3CLpro inhibition, confirmation assay. 380 tested, 36% active. shares compounds with SARS 3CLpro inh-1. QFRET protease activity assay. inhibition, % at 6 µM; in the data active = inhibition above about 13%
# * = called active by the depositor; i = inactive; · = no result shown. Only some compounds are listed: those with a hit (about 3.9% of all), similar ones and a draw of the others.
SMILES,BH1578 lux ind,Mtb FBA inh,PrPC TRFRET,SARS 3CLpro inh-1,GDH-TPI counter,SARS 3CLpro inh-2
COCc1cc(N2CCN(C(=O)OC(C)(C)C)C[C@H]2C)ccc1N1CCN(Cc2ccccc2)[C@H](C)C1,·,·,6,·,·,·
CCc1ccc(N(C(=O)c2ccco2)C(C(=O)NC2CCCC2)c2cccnc2)cc1 (stereo unspecified),0,1,-2,16*,2,9
O=C1CC(NNC(=O)c2cccc(F)c2)C(=O)N1 (stereo unspecified),0,1,7,11,10,·
Cc1ccccc1OCCOC(=O)c1cc(S(=O)(=O)N2CCCCC2)ccc1N1CCOCC1,i,3,14,·,8,·
COc1ccc(OCC(=O)N/N=C(\C)CC(=O)Nc2cccc([N+](=O)[O-])c2)cc1,0,-1,-6,2,-6,·
COc1ccc(C=NNc2nc3ccccc3s2)cc1,i,0,-3,·,23,·
Cc1ccc(S(=O)(=O)N2CCN(C(=O)COC(=O)c3nc(Cl)ccc3Cl)CC2)c(C)c1,-5,-2,-1,·,4,·
Cc1ccc(NC(CNS(=O)(=O)c2ccc(Cl)cc2)c2ccccc2)cc1 (stereo unspecified),i,-5,0,13*,-1,8
CC(OCC(O)CN1CCN(S(=O)(=O)c2ccc(Cl)cc2)CC1)c1ccc(Cl)cc1 (stereo unspecified),0,-2,-3,·,11,·
CCOC(=O)c1oc2nc(CC(C)C)c3c(c2c1N)CCCC3,0,137*,-6,13*,0,3
CCOc1ccc(N(CC(=O)NCCSCc2ccco2)S(=O)(=O)c2ccc(C)cc2)cc1,i,-1,-3,12*,7,-1
O=C(NCCCN1CCOCC1)c1c(O)c2ccccc2[nH]c1=O,·,-1,5,-2,-2,·
COc1cccc(C(=O)NCCCN2CCN(CCCNC(=O)c3cccc(OC)c3)CC2)c1,0,0,-14,0,0,·
CC(=O)Nc1ccc(NC(=O)C/C(C)=N/NC(=O)COc2cc(C)c(Br)cc2Br)cc1,-4,0,-12,16*,-2,1
Cc1ccc(C(=O)c2c3ccc(C(F)(F)F)cc3[n+]([O-])n2CCC(N)=O)cc1,-1,4,8,27*,23,21*
c1ccc(COc2ccc(-c3cc4nc(NCCN5CCOCC5)ccn4n3)cc2)cc1,4,6,7,·,11,·
COc1ccc(C(=O)NNC(=O)c2ccc(S(=O)(=O)N3CCCCC3)cc2)cc1,i,6,2,3,11,·
CCN(CC)CCNC(=O)c1cn(CCOC)c(=O)c2c1c1ccccc1n2C,i,25,2,-4,17,·
COc1ccccc1OCCNC(=O)c1cc(=O)[nH]c2ccccc12,i,4,-3,62*,17,65*
Cc1ccc(NC(=O)CN2CCOCC2)cc1C,0,2,-6,3,2,·
COc1cc(F)cc(-c2ccc3c(c2)c(-c2cccs2)c(-c2cc(OC)cc(OC)c2)n3C)c1,0,2,1,·,22,·
NC(=O)CCn1c(C(=O)c2cc(Cl)c(N)c(Cl)c2)c2ccccc2[n+]1[O-],i,3,-8,30*,17,35*
CN1CCN2c3ccc(N)cc3CC3(C(=O)NC(=O)NC3=O)C2C1 (stereo unspecified),i,1,2,22*,3,63*
Cc1ccc(S(=O)(=O)/C(=C/Cl)NC(=O)c2ccccc2)cc1,0,1,-3,16*,1,23*
O=C(Nc1ccc(S(=O)(=O)N2CCCCCC2)cc1)c1ccco1,-2,-1,9,1,2,·
SMILES,BH1578 lux ind,Mtb FBA inh,PrPC TRFRET,SARS 3CLpro inh-1,GDH-TPI counter,SARS 3CLpro inh-2
O=C(c1ccccn1)N(Cc1ccco1)C1(C(=O)NC2CCCC2)CCCCC1,-1,1,3,-1,11,·
O=C(O)c1cccc(N2C(=O)c3ccc(Oc4ccc(Cl)cc4)cc3C2=O)c1,0,3,1,2,-3,·
Cc1c(-c2ccccc2)nnn1-c1ccc(F)c(Cl)c1,·,·,0,·,·,·
CC(=O)Nc1ccc(-c2ccnc3c2CC(C)(C(=O)NC(C)C)O3)cc1 (stereo unspecified),i,9,0,·,2,·
Cc1cccc(CN2CCN(C(=O)CCl)CC2)c1,-1,0,-4,16*,7,47*
COc1cccc(NC(=O)Nc2nc(SC)ns2)c1,i,3,12,2,7,·
CC(C)(C)OC(=O)[C@H](Cc1ccccc1)NC(=O)c1[nH]cnc1C(=O)N[C@@H](Cc1ccccc1)C(=O)OCc1ccccc1,i,-4,12,13*,0,5
C=CCC[C@H](CCCCC)OC(=O)/C=C/[C@@H](O)[C@H](O)C[C@@H](O)CC=C,·,·,-2,·,·,·
COc1cccc(NC(=O)c2cc(Cl)nnc2Cl)c1,0,-1,-8,7,14,·
Cc1cc(Cl)ccc1OC(C)C(=O)Nc1ccc(S(=O)(=O)Nc2cnc3ccccc3n2)cc1 (stereo unspecified),4,7,3,12*,8,8
O=C1C2C3C=CC(C3)C2C(=O)N1/N=C/c1ccc(-c2ccccc2[N+](=O)[O-])o1 (stereo unspecified),-1,1,-6,12*,17,-5
CCC(C)c1ccc(N(C(=O)c2ccco2)C(C(=O)NC2CCCC2)c2cccnc2)cc1 (stereo unspecified),0,-1,4,75*,-4,75*
O=C(Nc1cccnc1)c1cc2nc(C3CC3)cc(C(F)(F)F)n2n1,-1,2,-11,-2,5,·
CC(C)OP(=O)(OC(C)C)C1(NS(=O)(=O)c2ccc(Cl)cc2)C=C(Cl)C(=O)C(Cl)=C1,i,1,8,17*,10,11
CCOC(=O)c1c(NC(=O)CCl)sc(CN(C)C)c1-c1ccccc1,i,1,0,31*,3,59*
COC(=O)c1cc(-c2ccccc2)sc1N,-6,-1,-2,51*,20,3
O=C(CCS(=O)(=O)c1ccccc1)N1CCN(c2ccc(F)cc2)CC1,i,4,-6,13*,-10,-1
COC(=O)c1ccc(OC(=O)CN2C(=O)c3ccccc3C2=O)cc1,-1,-4,-5,15*,5,14*
COCc1cc(=O)[nH]c(/N=C(\N)Nc2cccc(Cl)c2)n1,0,4,-3,-1,8,·
O=C(CSc1ccc(F)cc1)Nc1ccc2c(c1)C(=O)NC2=O,-1,4,-6,13*,16,1
